Results reported in PubChem BioAssay AID651965 (National Center for Advancing Translational Sciences (NCATS), 2013).
The campaign covered roughly 340,000 compounds. About 6,400 (1.9%) were called active. About 4% were inconclusive and are not listed. Calls follow the shape of the dose curve; as a rule, active = well fitted falling curve with a large enough effect; inconclusive = small, poorly fitted or top-dose-only effect; inactive = no such curve, though single readings can be large or run the other way. Shown is part of a subset that was picked to be rich in actives. Entries that show only a call come without a potency.

What follows are compounds tested against ATP-dependent Clp protease proteolytic subunit (Bacillus subtilis (strain 168)) (UniProt P80244) (assay: qHTS Assay for Activators of ClpP). Details: purified B. subtilis ClpP, FRET peptide cleavage, 20 min; series mostly up to 57.5 µM.
Procedure, shortened: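 Buffer: 100 mM Tris/HCl pH8, 100 mM KCl, 0.05% low protease BSA, 2.5% glycerol, 0.01% Tween-20. ClpP 10 microg/mL final; 20 min RT; delta FRET normalized to ADEP and DMSO controls.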
Also: the source files actives as falling curves though it sought activators and does not explain the sign; nearly all actives have a fitted effect of over 65% in size.
Potency is read from the fitted curve at half-maximal effect.

Row | SMILES | Potency
1 | CCC(C(=O)NCc1ccccc1)n1c(Cc2cc(F)cc(F)c2)nc2ccccc21 (stereo not given) | inactive
2 | C=CCOc1ccccc1CNn1c(C)n[nH]c1=S | inactive
3 | CC(C)(C)CC(=O)Nc1nc(C(N)Cc2ccc(C(F)(F)F)cc2)cs1 (stereo not given) | inactive
4 | Nc1nc2c(ncn2[C@@H]2O[C@H](CNS(=O)(=O)N3CCc4ccccc4C3)[C@@H](O)[C@H]2O)c(=O)[nH]1 | inactive
5 | COc1ccc(-c2c(C)nn3c(N4CCC(C(=O)NCCC(C)C)CC4)cc(C)nc23)cc1OC | inactive
6 | COCCCNC(=O)c1ccc(-c2c(C)noc2C)c2ccoc12 | inactive
7 | CC(=O)NC(c1cccc(F)c1)c1nc(-c2cccc(F)c2)cs1 (stereo not given) | inactive
8 | Cc1ccccc1OCC(=O)N(Cc1cccc(F)c1)C1CCS(=O)(=O)C1 (stereo not given) | inactive
9 | CCCNC(=O)C1(C)CCCN(C(=O)c2oc3ccccc3c2C)C1 (stereo not given) | inactive
10 | CCc1cc(Br)ccc1NC(=O)C1CCCO1 (stereo not given) | inactive
11 | C#Cc1cc(N2CCN(C(=O)c3ccoc3)CC2)n2nc(-c3cccc(Cl)c3)cc2n1 | inactive
12 | O=C(O)Cc1ccc(NCc2ccccc2Cl)cc1 | 8.91 µM (active)
13 | CCCCC[C@H](C)N1C[C@@H](COCc2ccccc2)Oc2cc(N3CC[C@@H](N(C)C)C3)ccc2S1(=O)=O | inactive
14 | Cc1ccc(-n2nc(C)c(/C=N/NC(=O)c3cccs3)c2Cl)cc1 | inactive
15 | O=C(COC(=O)c1ncc(Cl)c(Cl)c1Cl)NNC(=O)c1ccccc1 | inactive
16 | CCc1ccc(-c2cc(C(=O)NN3CCN(C)CC3)c3ccccc3n2)cc1 | 31.6 µM (active)
17 | CC(C)(C)C(=O)c1c(N)[nH]c(C(=O)c2ccccc2)c1-c1ccc(F)cc1 | inactive
18 | Cc1cc(Br)cn2c(Cc3ccsc3)c(-c3ccc(C#N)cc3)nc12 | inactive
19 | Cc1nn(-c2nc(-c3ccccc3)cc(C(F)(F)F)n2)c(C)c1Cl | inactive
20 | COc1ccc(-c2csc(NC(=O)c3ccc(N4C(=O)CCC4=O)cc3)n2)cc1OC | 14.1 µM (active)
21 | OC[C@@H]1CN(Cc2ccc(F)cc2)C[C@H](n2cnc3c(NC4CCCC4)ncnc32)O1 | inactive
22 | COc1ccccc1/C=C/C(=O)NC(=S)N1CCOCC1 | inactive

Row | SMILES | Potency
23 | CCOC(=O)[C@]12CCC=C1N(Cc1ccccc1)C(=O)[C@H](CC(=O)N1CCCC1)C2 | inactive
24 | COc1cc2nc(Cl)nc(NC3CC3)c2cc1OC | inactive
25 | O=C1c2ccccc2C(=O)N1c1cccc2ccccc12 | 7.94 µM (active)
26 | C=CCC[C@@H](CCCCC)OC(=O)/C=C/[C@@H](O)[C@H](O)C[C@H](O)CC=C | inactive
27 | CCCCNC(=O)c1ccc(-n2c(=S)[nH]c3ccccc3c2=O)cc1 | inactive
28 | O=C1OC(c2ccc(Cl)cc2)=N/C1=C\c1cccnc1 | 3.16 µM (active)
29 | CCCn1c(=O)c(C(=O)Nc2cc(C)ccn2)c(O)c2ccccc21 | inactive
30 | NS(=O)(=O)c1ccc(NC(=O)COC(=O)C2(c3ccc(F)cc3)CCCC2)cc1 | 28.2 µM (active)
31 | COc1ccc(CCNC(=O)CSc2nc(-c3ccc(OC)c(OC)c3)ccc2C#N)cc1 | 17.8 µM (active)
32 | Cc1ccc(CNC(=O)CSC2=Nc3ccccc3C3=NC(C)C(=O)N23)cc1 (stereo not given) | inactive
33 | Cc1cc[n+](C2CCCCC2)cc1 | inactive
34 | O=C1NC[C@H](Cc2ccc(O)cc2)N(C[C@@H]2CCCN2C[C@H](Cc2ccccc2)N2C[C@H](Cc3ccccc3)N(CC3CCCCC3)C(=O)C2=O)C1=O | inactive
35 | Cc1nc2ccn(Cc3cccnc3)c(=O)c2cc1C(=O)N1CCN(c2ccccc2F)CC1 | 25.1 µM (active)
36 | COc1ccc(CCNC(=O)c2c(C)nn(-c3ccccc3)c2Cl)cc1 | inactive
37 | CC(=O)N1Cc2cc(C(=O)NCc3cccc(F)c3)nc(-c3cccc(C4=CCCCC4)c3)c2[C@H]1CCO | inactive
38 | O=C(Nc1ccc(Cl)cc1)c1csc([C@@H]2O[C@H](CO)[C@H](O)[C@H](O)[C@H]2O)n1 | inactive
39 | CN(C)c1cccc2ccccc12 | inactive
40 | CN(C(=O)COC(=O)Cc1ccccc1[N+](=O)[O-])C1CCS(=O)(=O)C1 (stereo not given) | inactive
41 | O=C(Nc1ccccc1-c1nnn(CC(=O)N2CCCc3ccccc32)n1)c1cccc(Cl)c1 | 20 µM (active)
42 | Cc1ccccc1N1CCN(CCCOc2ccc3c(C)cc(=O)oc3c2)CC1 | 35.5 µM (active)
43 | O=C(COC(=O)c1ccccc1OCCOc1ccccc1)Nc1cccc(Br)c1 | inactive
44 | c1ccc(-c2c[nH]c(-c3ccccc3)c2)cc1 | 20 µM (active)

Row | SMILES | Potency
45 | O=C(NCCCN1CCOCC1)c1cn(-c2ccccc2)nc1-c1ccc(F)cc1 | inactive
46 | Cc1cc(Br)cn2c(Cc3ccccc3C(F)(F)F)c(-c3ccc(Cl)cc3)nc12 | inactive
47 | O=C(Nc1cc(-c2nc3ncccc3o2)ccc1Cl)c1ccco1 | inactive
48 | NC(=O)c1ccc(NC(=O)COC(=O)c2c3c(nc4ccccc24)/C(=C\c2ccc4c(c2)OCO4)CCC3)cc1 | inactive
49 | COc1ccc(Cl)cc1-n1c(CCC(=O)O)ccc1-c1ccc(C)cc1 | inactive
50 | CC(=O)c1ccc(Nc2nc(C(N)c3ccccc3Cl)cs2)cc1 (stereo not given) | inactive
51 | Cc1cccc(-c2nnc(SC(C)C(=O)Nc3ccccc3)n2C)c1 (stereo not given) | inactive
52 | CC(=O)N1Cc2cc(C(=O)NCc3cccc(F)c3)nc(-c3cccc(C4=CCCC4)c3)c2[C@H]1CCO | inactive
53 | C/C(CC(=O)Nc1ccc(N(C)C)cc1)=N\NC(=O)c1ccccc1F | inactive
54 | COc1ccc(C(C)C)cc1-c1ccc2nncn2c1 | inactive
55 | CC(C)C1CC2=C(C(=O)OC(C)(C)O2)C(c2ccc(F)cc2)O1 (stereo not given) | inactive
56 | CCCCCNC(=O)C1C(=O)Nc2ccccc2C(=O)N1C(C)(C)C (stereo not given) | inactive
57 | Cc1ccc(-c2nc3ccccn3c2Nc2ccc(F)cc2)o1 | inactive
58 | CCOC(=O)[C@]12CCCC=C1N(CCC1=CCCCC1)C(=O)[C@H](CC(=O)N1CCN(C(=O)c3ccco3)CC1)C2 | inactive
59 | CCN1C(=O)N[C@@H](c2ccccc2)C(C(=O)OC)=C1C | inactive
60 | NC(=O)C1CCN(C(=O)COc2ccc3c4c(c(=O)oc3c2)CCC4)CC1 | inactive
61 | Cc1ccccc1CN1CCN(CC(=O)NCc2ccccn2)C1=O | inactive
62 | CCCCC[C@H](C)N1C[C@@H](COCc2ccccc2)Oc2cc(N3CCC[C@@H]3CO)ccc2S1(=O)=O | inactive
63 | CN(Cc1ccccc1)C(=O)[C@@H]1CCCN1C(=O)[C@@H]1CCCN1C(=O)c1c(F)cccc1F | inactive
64 | CNc1cncc(-c2ccc(NS(C)(=O)=O)cc2)n1 | inactive
65 | CC(C)(C)OC(=O)N(Cc1ccco1)S(=O)(=O)c1ccccc1Br | inactive
